Results filed as inconclusive are left out. Active and inactive are the calls of the source. Unless noted, calls come from the whole dose curve; as a rule, active = well fitted curve in the direction sought with a large enough effect in the repeat runs; inconclusive = weak or mixed curves; inactive = no such curve, though single readings can be large; an effect the other way counts as inactive or inconclusive.
Assays:
[1] = qHTS assay for small molecule agonists of the p53 signaling pathway (AID 651631; calls by dose curve; note: nearly all actives have a fitted effect of over 15% in size)
How it was run: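 We treat p53RE-bla HCT-116 cells with compounds for 16 h at 37 °C, add LiveBLAzer B/G FRET substrate for 2 h at room temperature, and measure fluorescence intensity.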

[2] = qHTS assay for small molecules that induce genotoxicity in human embryonic kidney cells expressing luciferase-tagged ATAD5 (AID 651632); note: nearly all actives have a fitted effect of over 15% in size
How it was run: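 Cells were seeded at 2,000 per well, dosed with compound, and incubated 16 hr at 37C in 5% CO2. Luciferase activity was then quantified after a 30 min room-temperature incubation with Amplite.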

[3] = qHTS assay for small molecule agonists of the p53 signaling pathway - cell viability (AID 651633; calls by dose curve;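 note: p53RE-bla HCT reporter cells with a stable beta-lactamase p53 reporter; series mostly up to about 83 µM; nearly all actives have a fitted effect of over 30% in size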)
How it was run: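 p53RE-bla cells were treated with compound for 16 hours at 37 C. Cytotoxicity was then measured as CellTiter-Glo luminescence after 30 min at room temperature.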

[4] = qHTS assay for small molecules that induce genotoxicity in human embryonic kidney cells expressing luciferase-tagged ATAD5 - cell viability (AID 651634; calls by dose curve; note: nearly all actives have a fitted effect of over 25% in size)
How it was run: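 Cells (HEK293T, luciferase-tagged ATAD5) are seeded at 2,000 per well, dosed with compound or DMSO vehicle, and incubated 15.5 hr at 37C and 5% CO2. CellTiter-Fluor is added for 30 min before fluorescence is measured.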

[5] = qHTS assay for small molecule disruptors of the mitochondrial membrane potential - cell viability (AID 720634; calls by dose curve;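 note: human HepG2 liver cancer cells; series mostly up to about 83 µM; nearly all actives have a fitted effect of over 20% in size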)
How it was run: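 Cytotoxicity was measured by ATP quantitation in HepG2 wells that had first been treated with compound for 1 hr and stained with m-MPI dye; CellTiter-Glo incubation was 30 min at room temperature.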

[6] = qHTS assay to test for compound auto fluorescence at 590 nm (red) in HepG2 cells (AID 720674)
How it was run: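 Seeding: 2,000 HepG2 cells/well, MEM/10% FBS, overnight 37 C. Dosing: compound vs DMSO. Incubation: 1 hr, 37 C, 5% CO2. Read: fluorescence 540 ex/590 em, Rose Bengal sodium as red reference.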

[7] = qHTS assay to test for compound auto fluorescence at 535 nm (green) in HepG2 cells (AID 720675)
[8] = qHTS assay to test for compound auto fluorescence at 460 nm (blue) in HEK293 cells (AID 720678)
How it was run: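 After cell attachment (4-5 hr, 37C), compounds were pinned onto HEK293 monolayers in 10% dialyzed FBS medium. The blue channel (405/460 nm) was read following overnight culture. Equivalency was calculated against triamterene.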

[9] = qHTS assay to test for compound auto fluorescence at 590 nm (red) in HEK293 cells (AID 720679)
How it was run: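 Plates of HEK293 cells (10% dialyzed FBS) are treated with 23 nL compound or DMSO vehicle after a 4-5 hr attachment period, incubated overnight at 37C, and read for red fluorescence at 540/590nm.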

[10] = qHTS assay to test for compound auto fluorescence at 535 nm (green) in HEK293 cells (AID 720680)
[11] = qHTS assay to test for compound auto fluorescence at 460 nm (blue) in HEK293 cell free culture (AID 720681)
How it was run: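 Compounds were added to cell-free DMEM with 10% FBS and fluorescence read directly. The blue channel used 405 nm excitation and 460 nm emission, with triamterene as the reference fluorophore.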

[12] = qHTS assay to test for compound auto fluorescence at 535 nm (green) in HEK293 cell free culture (AID 720682)
How it was run: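 Green-channel intensity (Ex/Em 485/535 nm) was recorded from compound-treated wells containing only DMEM with 10% FBS. Fluorescein provided the equivalency standard.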

[13] = qHTS assay to test for compound auto fluorescence at 590 nm (red) in HEK293 cell free culture (AID 720683)
How it was run: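 Cell-free wells of DMEM with 10% FBS received compound, and intrinsic fluorescence was read at excitation/emission 540/590 nm. Values expressed as equivalence to Rose Bengal sodium.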

[14] = qHTS assay to test for compound auto fluorescence at 590 nm (red) in HepG2 cell free culture (AID 720684)
How it was run: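 Rose Bengal sodium served as the reference for red signal. Test compounds were dispensed into serum-containing MEM (10% FBS) without cells, and plates were read at 540/590 nm.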

[15] = qHTS assay to test for compound auto fluorescence at 460 nm (blue) in HepG2 cell free culture (AID 720685)
How it was run: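 Cell-free plates of MEM plus 10% FBS received 23 nL compound or DMSO vehicle; blue-channel (405/460 nm) intensity scored against triamterene as reference fluorophore.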

[16] = qHTS assay to test for compound auto fluorescence at 535 nm (green) in HepG2 cell free culture (AID 720686)
[17] = qHTS assay to test for compound auto fluorescence at 460 nm (blue) in HepG2 cells (AID 720687)
How it was run: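 HepG2 cells in MEM with 10% FBS, attached overnight at 37 C, were exposed to compound or DMSO for 1 hr at 37 C, 5% CO2. Blue fluorescence was read at 405/460 nm, with triamterene as reference fluorophore.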

[18] = target: Glucocorticoid receptor (Homo sapiens) (UniProt P04150); assay: qHTS assay to identify small molecule agonists of the glucocorticoid receptor (GR) signaling pathway (AID 720691; active = well fitted activation curve with a large enough effect in the signal ratio in the repeat runs, not every such curve was filed as active; the % refers to the signal ratio)
Sequence of Glucocorticoid receptor (Homo sapiens) (P04150 whole entry, looked up): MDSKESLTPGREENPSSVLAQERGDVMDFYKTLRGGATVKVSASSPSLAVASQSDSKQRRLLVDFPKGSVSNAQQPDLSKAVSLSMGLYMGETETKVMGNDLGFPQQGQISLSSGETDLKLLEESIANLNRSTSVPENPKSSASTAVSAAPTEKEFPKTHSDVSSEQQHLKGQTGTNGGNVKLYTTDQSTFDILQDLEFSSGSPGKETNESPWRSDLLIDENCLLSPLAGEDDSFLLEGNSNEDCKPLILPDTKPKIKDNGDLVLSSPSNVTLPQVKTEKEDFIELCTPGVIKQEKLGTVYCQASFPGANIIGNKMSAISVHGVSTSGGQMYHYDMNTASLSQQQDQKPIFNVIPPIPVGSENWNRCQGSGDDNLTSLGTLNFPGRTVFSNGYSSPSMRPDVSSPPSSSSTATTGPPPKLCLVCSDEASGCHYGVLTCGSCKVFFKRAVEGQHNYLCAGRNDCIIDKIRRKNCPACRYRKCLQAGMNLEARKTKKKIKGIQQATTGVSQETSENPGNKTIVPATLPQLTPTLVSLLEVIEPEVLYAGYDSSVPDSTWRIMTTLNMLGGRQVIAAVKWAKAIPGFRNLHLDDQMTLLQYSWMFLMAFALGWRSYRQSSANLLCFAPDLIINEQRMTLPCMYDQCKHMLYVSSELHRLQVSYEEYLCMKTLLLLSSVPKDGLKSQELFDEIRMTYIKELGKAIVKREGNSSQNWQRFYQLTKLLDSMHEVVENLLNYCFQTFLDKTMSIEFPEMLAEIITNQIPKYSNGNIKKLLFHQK
How it was run: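 Steps: seed GR-bla HeLa cells, incubate 4 h at 37 C/5% CO2; pin-transfer DMSO-dissolved compounds; incubate 18 h at 37 C; add LiveBLAzer B/G FRET substrate; after 2 h at room temperature, measure fluorescence.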

[19] = target: Glucocorticoid receptor (Homo sapiens) (UniProt P04150); assay: qHTS assay to identify small molecule antagonists of the glucocorticoid receptor (GR) signaling pathway (AID 720692; active = well fitted inhibition curve with a large enough effect in the signal ratio in the repeat runs, not every such curve was filed as active; the % refers to the signal ratio)
How it was run: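 Antagonism was scored as loss of dexamethasone-driven (5 nM final) reporter signal in HeLa cells bearing a glucocorticoid response element–beta-lactamase construct, after 18 h compound exposure at 37 C and 2 h FRET substrate loading.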
% is set by controls: 0 for no effect and ±100 for the full control effect.

C=CCCCCCCCCO
inactive: Potency [1] | Potency [2] | Potency [3] | Potency [4] | Potency [5] | outcome [6] | outcome [7] | outcome [8] | outcome [9] | outcome [10] | outcome [11] | outcome [12] | outcome [13] | outcome [14] | outcome [15] | outcome [16] | outcome [17] | Potency [18]

CC1(C)S[C@@H]2[C@H](NC(=O)C(C(=O)O)c3ccccc3)C(=O)N2[C@H]1C(=O)O (some centres undefined)
inactive: Potency [1] | Potency [2] | Potency [3] | Potency [4] | Potency [5] | outcome [6] | outcome [7] | outcome [8] | outcome [9] | outcome [10] | outcome [11] | outcome [12] | outcome [13] | outcome [14] | outcome [16] | outcome [17] | Potency [18] | Potency [19]

CCC1(C)NC(=O)NC1=O (centres undefined)
inactive: Potency [1] | Potency [2] | Potency [3] | Potency [4] | Potency [5] | outcome [6] | outcome [7] | outcome [8] | outcome [9] | outcome [10] | outcome [11] | outcome [12] | outcome [13] | outcome [15] | outcome [16] | outcome [17]

OC[C@H]1O[C@@H](O[C@H]2[C@H](O)[C@@H](O)[C@H](O)O[C@@H]2CO)[C@H](O)[C@@H](O)[C@H]1O
inactive: Potency [1] | Potency [2] | Potency [3] | Potency [4] | Potency [5] | outcome [6] | outcome [7] | outcome [8] | outcome [9] | outcome [10] | outcome [11] | outcome [12] | outcome [13] | outcome [14] | outcome [16] | outcome [17] | Potency [18]

NC(Cc1ccc(F)cc1)C(=O)O (centres undefined)
inactive: activation [1] -4.8% [at 8.3 µM] | activation [2] 3.53% [at 8.08 µM] | activity change, negative = cytotoxicity [3] 33% [at 8.08 µM] | activity, negative = cytotoxicity [4] 10.7% [at 8.08 µM] | activity change, negative = cytotoxicity [5] -3.31% [at 8.08 µM] | fluorescence, relative to Rose Bengal [6] 0.0373% [at 3.72 µM] | fluorescence, % of fluorescein control [7] -0.0482% [at 3.72 µM] | fluorescence, % of triamterene [8] -0.105% [at 3.72 µM] | fluorescence, % of fluorescent control [9] 0.0934% [at 3.72 µM] | fluorescence, % of fluorescein [10] 0.0426% [at 3.72 µM] | fluorescence, % of fluorescent control [11] -0.189% [at 3.72 µM] | fluorescence, % of fluorescent control [13] 0.0018% [at 3.72 µM] | fluorescence, % of Rose Bengal [14] -0.117% [at 3.72 µM] | fluorescence, % of fluorescent control [15] -0.0373% [at 3.72 µM] | fluorescence, % of fluorescein control [16] -0.0064% [at 3.72 µM] | fluorescence, % of fluorescent control [17] -0.0921% [at 3.72 µM] | activation [18] -7.29% [at 6.9 µM]

CC(=O)Nc1ccc(C)c(Cl)c1
inactive: Potency [1] | Potency [2] | Potency [3] | Potency [4] | Potency [5] | outcome [6] | outcome [7] | outcome [8] | outcome [9] | outcome [10] | outcome [11] | outcome [12] | outcome [13] | outcome [14] | outcome [15] | outcome [16] | Potency [18] | Potency [19]

COc1ccc(S(=O)(=O)Nc2nnc(CC(C)C)s2)cc1
inactive: Potency [1] | Potency [2] | Potency [3] | Potency [4] | Potency [5] | outcome [6] | outcome [7] | outcome [8] | outcome [9] | outcome [10] | outcome [11] | outcome [12] | outcome [14] | outcome [15] | outcome [16] | outcome [17] | Potency [18] | Potency [19]

CCCCCCCCCC#N
inactive: Potency [1] | Potency [2] | Potency [3] | Potency [4] | Potency [5] | outcome [6] | outcome [7] | outcome [8] | outcome [9] | outcome [10] | outcome [11] | outcome [12] | outcome [13] | outcome [14] | outcome [15] | outcome [16] | outcome [17] | Potency [18] | Potency [19]

CCCCNCCCC
inactive: Potency [1] | Potency [2] | Potency [3] | Potency [4] | Potency [5] | outcome [6] | outcome [7] | outcome [8] | outcome [9] | outcome [10] | outcome [11] | outcome [12] | outcome [13] | outcome [15] | outcome [16] | outcome [17] | Potency [18] | Potency [19]

From PubChem BioAssay (Tox21)
